Here are results for 19 compounds from PubChem BioAssay (NCATS).

Experiment [1] in a line: qHTS of pediatric cancer cell lines to identify multiple opportunities for drug repurposing: Confirmatory screen for TC32 cells (AID 1347118).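 Further: cells exposed to compound for 48 h before the read; nearly all actives have a fitted effect of over 65% in size.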 Further: potency means the concentration at half of the fitted maximal effect. In a few lines:
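TC32 cells, 500-1,000/well in growth medium, compound-treated 48 h at 37 °C; viability from CellTiter-Glo luminescence. Primary screen: MIPE 11-point (0.78 nM–46 µM final), NPC 8-point (0.59 nM–46 µM final); confirmatory at 11-point dilutions.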
For orientation: Quantitative high-throughput screening tests each substance at several concentrations.

The nature of experiment [2]: qHTS of pediatric cancer cell lines to identify multiple opportunities for drug repurposing: Confirmatory screen for control Hh wild type fibroblast cells (AID 1347121). Further: nearly all actives have a fitted effect of over 70% in size. In a few lines: (§1)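 Cells (500-1,000/well) rested 5 h, then received compounds for 48 h; metabolically active cells were measured by CellTiter-Glo luminescence. Final concentrations spanned up to 46 µM (MIPE, 11-point) or 0.59 nM-46 µM (NPC, 8-point) in primary screens, 11-point in follow-ups.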

The nature of experiment [3]: qHTS of pediatric cancer cell lines to identify multiple opportunities for drug repurposing: Confirmatory screen for RD cells (AID 1347124).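 Further: cells exposed to compound for 48 h before viability readout; nearly all actives have a fitted effect of over 65% in size.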 Further: potency means the concentration at half of the fitted maximal effect. An outline of the steps:
as §1

The nature of experiment [4]: qHTS of pediatric cancer cell lines to identify multiple opportunities for drug repurposing: Confirmatory screen for Rh18 cells (AID 1347125). Further: nearly all actives have a fitted effect of over 55% in size. Further: potency means the concentration at half of the fitted maximal effect. In a few lines: as §1
Experiment [5] is described as follows: qHTS of pediatric cancer cell lines to identify multiple opportunities for drug repurposing: Confirmatory screen for Rh30 cells (AID 1347126). Further: nearly all actives have a fitted effect of over 55% in size. Further: potency means the concentration at half of the fitted maximal effect. In a few lines: as §1
A short description of experiment [6]: qHTS of pediatric cancer cell lines to identify multiple opportunities for drug repurposing: Confirmatory screen for Saos-2 cells (AID 1347127). Further: nearly all actives have a fitted effect of over 60% in size. Further: potency means the concentration at half of the fitted maximal effect. An outline of the steps:
as §1

Experiment [7] in a line: qHTS of pediatric cancer cell lines to identify multiple opportunities for drug repurposing: Confirmatory screen for OHS-50 cells (AID 1347128).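 Further: compound exposure lasted 48 h at 37 degrees C; nearly all actives have a fitted effect of over 55% in size.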 Further: potency means the concentration at half of the fitted maximal effect. In a few lines: as §1
The nature of experiment [8]: qHTS of pediatric cancer cell lines to identify multiple opportunities for drug repurposing: Confirmatory screen for Rh41 cells (AID 1347123).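 Further: 48 h compound exposure; nearly all actives have a fitted effect of over 60% in size.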 Further: potency means the concentration at half of the fitted maximal effect. An outline of the steps:
as §1

Experiment [9] in a line: qHTS of pediatric cancer cell lines to identify multiple opportunities for drug repurposing: Confirmatory screen for SK-N-SH cells (AID 1347129).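 Further: cells exposed to compound for 48 h before viability read; nearly all actives have a fitted effect of over 60% in size.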 Further: potency means the concentration at half of the fitted maximal effect. In a few lines:
as §1

The nature of experiment [10]: qHTS of pediatric cancer cell lines to identify multiple opportunities for drug repurposing: Confirmatory screen for MG 63 (6-TG R) cells (AID 1347119). Further: nearly all actives have a fitted effect of over 55% in size. Further: potency means the concentration at half of the fitted maximal effect. An outline of the steps:
as §1

Records with an inconclusive call do not appear. Calls of active or inactive are those of the source. The call rests on the fitted dose curve; in most records, active means well fitted curve in the direction sought with a large enough effect; inconclusive means small, poorly fitted or top-dose-only effect, or another doubt; inactive means no such curve, though single readings can be large; an effect the other way counts as inactive or inconclusive. Numbered stars: 1 amine (or outer) side, 2 acyl side, 3 side chain; on linkers, the order of the positions; unused ones are H or OH. Bridge positions count the residues as written; N and C are the ends. Square brackets hold non-standard residues; d marks the D form. Peptide text beside a SMILES is read from it. I, II: the chains in the order shown. Actinocin(9to1) = Cc1c2oc3c(C)ccc(C(=O)[*:1])c3nc-2c(C(=O)[*:2])c(N)c1=O; NMeV = CN[C@H](C(=O)O)C(C)C; Sar = CNCC(=O)O

Consider `CC1(C)O[C@@H]2C[C@H]3[C@@H]4CCC5=CC(=O)CC[C@]5(C)[C@@]4(F)[C@@H](O)C[C@]3(C)[C@]2(C(=O)CCl)O1`, for which the Potency result in experiment [1], in [2], in [3], in experiment [4], in experiment [5] and in experiment [6] was “inactive” in each case. Also, in [7], the Potency result is “inactive”.
As for `NC(=O)CC[C@@H]1NC(=O)[C@H](Cc2ccccc2)NC(=O)[C@H](Cc2ccc(O)cc2)NC(=O)CCSSC[C@@H](C(=O)N2CCC[C@H]2C(=O)N[C@@H](CCCN=C(N)N)C(=O)NCC(N)=O)NC(=O)[C@H](CC(N)=O)NC1=O`, the Potency result in experiment [1], in [2], in [8], in experiment [4], in experiment [5] and in experiment [6] was “inactive” throughout. Moreover, the Potency result in experiment [7] and in experiment [9] was “inactive” each time.
Take `CC(=O)Oc1ccc(C(c2ccc(OC(C)=O)cc2)c2ccccn2)cc1`: the figures for the Potency in experiment [1] and in [10] were 6570 nM (active) and 1170 nM (active), respectively. The Potency entry in experiment [2], in experiment [8], in experiment [3], in experiment [4], in [5] and in [6] was “inactive” each time. Moreover, the Potency entry in experiment [9] is “inactive”.
For the compound `Cc1c2oc3c(C)ccc(C(=O)N[C@@H]4C(=O)N[C@H](C(C)C)C(=O)N5CCC[C@H]5C(=O)N(C)CC(=O)N(C)[C@@H](C(C)C)C(=O)O[C@@H]4C)c3nc-2c(C(=O)N[C@@H]2C(=O)N[C@H](C(C)C)C(=O)N3CCC[C@H]3C(=O)N(C)CC(=O)N(C)[C@@H](C(C)C)C(=O)O[C@@H]2C)c(N)c1=O` (I: T[dV]P[Sar][NMeV] / II: T[dV]P[Sar][NMeV]; ester I:1-I:C, II:1-II:C; linker I:N-II:N via Actinocin(9to1)), the Potency in [1] is 9.3 nM (active); in [10] it was 32.9 nM (active); in experiment [8], 14.7 nM (active); in experiment [7], 29.3 nM (active); in [9], 11.8 nM (active). In addition, the Potency result in experiment [2] and in [5] was “inactive” throughout.
With `CC(=O)OCC(=O)[C@@]1(OC(C)=O)[C@@H](C)C[C@H]2[C@@H]3C[C@H](F)C4=CC(=O)C=C[C@]4(C)[C@@]3(F)[C@@H](O)C[C@@]21C`, the Potency entry in experiment [2], in experiment [3], in experiment [4], in experiment [5], in experiment [6] and in experiment [7] was “inactive” in each case. Besides, in experiment [9], the Potency result is “inactive”.
Turning to `C[C@@H]1C[C@H]2[C@@H]3CCC4=CC(=O)C=C[C@]4(C)[C@@]3(F)[C@@H](O)C[C@]2(C)[C@H]1C(=O)CO`, the Potency result in [1], in experiment [2], in [3], in [4], in [5] and in experiment [6] was “inactive” each time. Also, the Potency entry in [7] and in experiment [9] was “inactive” throughout.
In the case of `C[C@H]1C[C@H]2[C@@H]3CCC4=CC(=O)C=C[C@]4(C)[C@@]3(Cl)[C@@H](O)C[C@]2(C)[C@@]1(O)C(=O)CO`, the Potency result in experiment [1], in experiment [10], in experiment [2], in experiment [3], in experiment [4] and in experiment [5] was “inactive” throughout. Moreover, the Potency result in experiment [6], in experiment [7] and in experiment [9] was “inactive” each time.
As for `CC(=O)OCC(=O)[C@@]12N=C(C)O[C@@H]1C[C@H]1[C@@H]3CCC4=CC(=O)C=C[C@]4(C)[C@H]3[C@@H](O)C[C@@]12C`, the Potency was 369 nM (active) in experiment [1], 737 nM (active) in [6] and 1310 nM (active) in experiment [7].
For the compound `C[C@@H]1C[C@H]2[C@@H]3C[C@H](F)C4=CC(=O)C(Cl)=C[C@]4(C)[C@@]3(F)[C@@H](O)C[C@]2(C)[C@@]1(O)C(=O)CO`, the Potency entry in [8] and in [9] was “inactive” in each case. Moreover, the Potency in experiment [4] is 26100 nM (active).
Regarding `Oc1ccc(O)cc1`, the Potency in experiment [1] is 20800 nM (active). Moreover, the Potency result in experiment [10], in experiment [2], in experiment [3], in experiment [5], in experiment [6] and in experiment [7] was “inactive” in each case. For the same compound, in [9], the Potency result was “inactive”.
In the case of `COCc1c(C(C)C)nc(C(C)C)c(/C=C/[C@@H](O)C[C@@H](O)CC(=O)O)c1-c1ccc(F)cc1`, the Potency in [1] was 928 nM (active); in experiment [10], 36.9 nM (active); in experiment [8], 2330 nM (active); in experiment [3] it was 928 nM (active); in experiment [4], 522 nM (active); in experiment [5], 414 nM (active). Besides, the Potency in [6] is 65.7 nM (active); in [7], 465 nM (active); in [9] it was 418 nM (active). In addition, the Potency result in experiment [2] is “inactive”.
Consider `CC1(C)O[C@@H]2C[C@H]3[C@@H]4C[C@H](F)C5=CC(=O)CC[C@]5(C)[C@H]4[C@@H](O)C[C@]3(C)[C@]2(C(=O)CO)O1`, for which the Potency result in [10], in experiment [2], in experiment [8], in experiment [3], in experiment [4] and in experiment [6] was “inactive” each time. For the same compound, the Potency result in [7] and in experiment [9] was “inactive” throughout.
On to `CC(=O)[C@H]1CC[C@H]2[C@@H]3C[C@H](C)C4=CC(=O)CC[C@]4(C)[C@H]3[C@@H](O)C[C@]12C`, for which the Potency result in experiment [2], in experiment [3], in experiment [4], in experiment [5] and in experiment [9] was “inactive” in each case. In addition, the Potency in experiment [8] was 10400 nM (active).
As to `C[C@]12C=CC(=O)C=C1CC[C@@H]1[C@@H]2[C@@H](O)C[C@@]2(C)[C@H]1CC[C@]2(O)C(=O)CO`, in experiment [1], the Potency is 26100 nM (active). For the same compound, the Potency result in [10], in experiment [2], in experiment [8], in experiment [3], in experiment [4] and in experiment [5] was “inactive” in each case. The Potency result in experiment [6], in experiment [7] and in experiment [9] was “inactive” in each case.
For the compound `CC(=O)OCC(=O)[C@@]1(O)CC[C@H]2[C@@H]3CCC4=CC(=O)C=C[C@]4(C)[C@H]3[C@@H](O)C[C@@]21C`, the Potency entry in experiment [1], in [10], in experiment [2], in experiment [8], in experiment [3] and in [4] was “inactive” each time. Further, the Potency result in experiment [5], in experiment [7] and in experiment [9] was “inactive” throughout.
Turning to `CC(=O)O[C@]1(C(C)=O)CC[C@H]2[C@@H]3C[C@H](C)C4=CC(=O)CC[C@]4(C)[C@H]3CC[C@@]21C`, the Potency result in experiment [10], in experiment [2], in experiment [3], in experiment [4], in experiment [5] and in [6] was “inactive” each time.
Turning to `CC(=O)OCC(=O)[C@@]12OC(C)(C)O[C@@H]1C[C@H]1[C@@H]3C[C@H](F)C4=CC(=O)C=C[C@]4(C)[C@@]3(F)[C@@H](O)C[C@@]12C`, the Potency entry in experiment [1], in experiment [10], in experiment [8], in [3], in experiment [4] and in experiment [5] was “inactive” each time. Moreover, the Potency entry in [9] is “inactive”.
Regarding `CN(C)C(=S)SC(=S)N(C)C`, the Potency in [1] is 3690 nM (active); in experiment [8], 1310 nM (active); in [4] it was 5220 nM (active); in experiment [5], 4140 nM (active). Also, the Potency result in experiment [2], in [7] and in experiment [9] was “inactive” in each case.
In the case of `CN(C)/N=N/c1nc[nH]c1C(N)=O`, the Potency is 23300 nM (active) in [1] and 369 nM (active) in [10]. The Potency entry in experiment [2], in experiment [8], in [3], in experiment [4], in [5] and in experiment [6] was “inactive” each time. In addition, the Potency result in [9] was “inactive”.
